# Experimental data: PubChem BioAssay (NCATS)
# Values joined by “and” are separate entries in the source; they are usually repeats but may differ in a detail not shown here. Equal entries are not always repeated. Results filed as inconclusive are left out. Where a call stands in place of a potency, no number is given. Unmarked numbers belong to inactive results. Active and inactive are the calls of the source. Calls come from the whole dose curve; as a rule, active = well fitted curve in the direction sought with a large enough effect; inconclusive = small, poorly fitted or top-dose-only effect, or another doubt; inactive = no such curve, though single readings can be large; an effect the other way counts as inactive or inconclusive.
# Key:
# [1] = P-glycoprotein substrates identified in KB-3-1 adenocarcinoma cell line, qHTS therapeutic library screen (AID 1346986); note: nearly all actives have a fitted effect of over 60% in size;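 note: potency is for cytotoxicity meaning loss of cell viability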
# Procedure, shortened: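 KB-3-1 parental and colchicine-selected P-gp-overexpressing KB-8-5-11 cells (colchicine omitted during assay), 500 cells/well, dosed in dose-response for 72 h at 37 °C; CellTiter-Glo luminescence. Cytotoxic: curve class -1.1 to -2.4, max response >50%, AC50 < 10 uM.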
# [2] = P-glycoprotein substrates identified in KB-8-5-11 adenocarcinoma cell line, qHTS therapeutic library screen (AID 1346987); note: nearly all actives have a fitted effect of over 65% in size; for activity change, negative = cytotoxicity: series mostly up to about 44 µM
# Procedure, shortened: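 KB-8-5-11, a colchicine-selected P-gp-overexpressing KB-3-1 subline, was grown without colchicine for the assay. Cells were seeded at 500 cells/well, dosed in concentration-response and incubated 72 h at 37 degree C, 5% CO2. Viability was read by CellTiter-Glo luminescence.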
# Potency is the fitted concentration of half-maximal effect.
compound,measurement,setting,value
CCCn1c(=O)c2[nH]c(-c3ccc(OCC(=O)O)cc3)nc2n(CCC)c1=O,Potency,[1],inactive
same,Potency,[2],inactive
COC(=O)CCSCc1ccc(-c2onc(C)c2NC(=O)OC(C)c2ccccc2Cl)cc1 (stereo not given),Potency,[1],inactive
same,Potency,[2],inactive
NC(=O)c1csc(C2OC(CO)C(O)C2O)n1 (stereo not given),Potency,[1],inactive
same,Potency,[2],inactive
Cc1ccc(Cc2c(C)nc3nc(SCC(=O)NCCN4CCNCC4)nn3c2C)cc1,Potency,[1],inactive
same,Potency,[2],inactive
C=C1CC2C(C)(CCC(=O)O)C(C(C)(C)O)CCC2(C)C2C(=O)OC(C)(C(=O)OC)C(=O)C12C (stereo not given),Potency,[1],inactive
same,Potency,[2],inactive
Nc1ccc(/C=C/C(=O)NCc2cc3cc(-c4ccc(C(=O)N5CCC(F)(F)CC5)cc4)cc(-c4ccc(F)cc4)c3o2)cn1,Potency,[1],517 nM (active)
same,Potency,[2],5.17 µM (active) and 5.8 µM (active)
C/C(=C\CCC1(C)C2CCC(C2)C1(C)O)C(=O)O (stereo not given),Potency,[1],inactive
same,Potency,[2],inactive
O=C1CCC(=O)N(O)CCCCCNC(=O)CCC(=O)N(O)CCOCCNC(=O)CCC(=O)N(O)CCCCCN1,Potency,[1],inactive
same,Potency,[2],inactive
CC(=O)C12OC(C)(C)OC1CC1C3CCC4=CC(=O)C=CC4(C)C3(F)C(O)CC12C (stereo not given),Potency,[1],inactive
same,Potency,[2],inactive
COC(=O)C1=COC(OC2OC(CO)C(O)C(O)C2O)C2C1C=CC2(O)CO (stereo not given),Potency,[1],inactive
same,Potency,[2],inactive
CC(=O)O[C@H]1CC[C@@]2(C)C(CC[C@@H](C)[C@]23Cc2c(O)cc4c(c2O3)CN([C@@H](CCC(=O)O)C(=O)O)C4=O)C1(C)C (stereo not given in full),Potency,[1],inactive
same,Potency,[2],inactive
CC(=O)N[C@@H](CCCCN)C(=O)N(C)[C@@H](CC(C)C)C(=O)N[C@H](C(=O)N(C)[C@@H](Cc1ccccc1)C(=O)N[C@H](Cc1ccccc1)C(N)=O)C(C)C,outcome,[1],inactive [at 5.11 µM]
same,outcome,[2],inactive [at 5.11 µM]
CC1C(=O)OCC2=CCN3CCC(OC(=O)C(C)(O)C1(C)O)C23 (stereo not given),Potency,[1],inactive
same,Potency,[2],inactive
O=C(/C=C/c1ccccc1)OC[C@]12O[C@H]1[C@@H](O)[C@@H]1C=CO[C@@H](O[C@@H]3O[C@H](CO)[C@@H](O)[C@H](O)[C@H]3O)[C@@H]12,Potency,[1],inactive
same,Potency,[2],inactive
CC(=O)OCC1(O)CCC2C(COC3OC(CO)C(O)C(O)C3OC(=O)/C=C/c3ccc(O)cc3)=COC(OC(=O)CC(C)C)C21 (stereo not given),Potency,[1],inactive
same,Potency,[2],inactive
CC(=O)OC[C@H]1O[C@H](O[C@]2(CO)O[C@H](CO)[C@@H](OC(=O)/C=C/c3ccccc3)[C@@H]2O)[C@H](O)[C@@H](O)[C@@H]1O,Potency,[1],inactive
same,Potency,[2],inactive
CC1(C)CC[C@]2(C(=O)O[C@@H]3O[C@H](CO[C@@H]4O[C@H](CO)[C@@H](O)[C@H](O)[C@H]4O[C@@H]4O[C@H](CO)[C@@H](O)[C@H](O)[C@H]4O)[C@@H](O)[C@H](O[C@@H]4O[C@H](CO)[C@@H](O)[C@H](O)[C@H]4O)[C@H]3O)CC[C@]3(C)C(=CCC4[C@@]5(C)CC[C@@H](O)[C@@](C)(C(=O)O[C@@H]6O[C@H](CO)[C@@H](O)[C@H](O)[C@H]6O)C5CC[C@]43C)[C@@H]2C1 (stereo not given in full),outcome,[1],inactive [at 9.29 µM]
same,outcome,[2],inactive [at 9.29 µM]
Cc1ccc(-c2ccc3c(ccc4sc5c(c43)NC[C@@H](C)NC5=O)n2)cn1,Potency,[1],inactive
same,Potency,[2],inactive
OC[C@H]1O[C@@H](OC(CCCCc2ccc(O)cc2)CCc2ccc(O)cc2)[C@H](O)[C@@H](O)[C@@H]1O (stereo not given in full),Potency,[1],inactive
same,Potency,[2],inactive
CC1(C=O)CC[C@]2(C(=O)O[C@@H]3O[C@H](CO)[C@@H](O)[C@H](O)[C@H]3O)CC[C@]3(C)C(=CCC4[C@@]5(C)C[C@H](O)[C@H](O[C@@H]6OC[C@@H](O)[C@H](O)[C@H]6O)[C@@](C)(CO)C5CC[C@]43C)C2C1 (stereo not given in full),outcome,[1],inactive [at 9.29 µM]
same,outcome,[2],inactive [at 9.29 µM]
OC[C@H]1O[C@@H](Oc2cc(O)c3c(c2)O[C@@H](c2ccc(O)cc2)[C@H](O)C3)[C@H](O)[C@@H](O)[C@@H]1O,Potency,[1],inactive
same,Potency,[2],inactive
CCn1c(=O)c(-c2ccn[nH]2)cc2c(C)nc(N)nc21,Potency,[1],3660 nM (active)
same,Potency,[2],2.91 µM (active)
C=C1CC23CC1CCC2C12OC(=O)C(C)(CCC1O)C2C3C(=O)O (stereo not given),Potency,[1],inactive
same,Potency,[2],inactive
COC(=O)C1=CO[C@@H](O[C@@H]2O[C@H](CO[C@@H]3O[C@H](COC(=O)/C=C/c4cc(OC)c(O)c(OC)c4)[C@@H](O)[C@H](O)[C@H]3O)[C@@H](O)[C@H](O)[C@H]2O)[C@@H]2C(CO)=CC[C@H]12,Potency,[1],inactive
same,Potency,[2],inactive
COc1ccc(C2(O)c3ccccc3NC(=O)C2O)cc1 (stereo not given),Potency,[1],inactive
same,Potency,[2],inactive
COc1ccc(/C=C\C(=O)O)c(O[C@@H]2O[C@H](CO)[C@@H](O)[C@H](O)[C@H]2O)c1,Potency,[1],inactive
same,Potency,[2],inactive
C=C1CC[C@@H]2[C@@](C)(CO[C@@H]3O[C@H](CO)C(O)[C@H](O)C3O)[C@H](O)CC[C@@]2(C)[C@@H]1CC/C(C)=C/CO (stereo not given in full),outcome,[1],inactive [at 9.29 µM]
same,"activity change, negative = cytotoxicity",[2],5.95% [at 9.29 µM]
COc1cc([C@H]2c3cc(O)c(OC)cc3C[C@@H](CO[C@@H]3O[C@H](CO)[C@@H](O)[C@H](O)[C@H]3O)[C@@H]2CO)ccc1O,Potency,[1],inactive
same,Potency,[2],inactive
C/C(=C\CCC(C)CCO)C(=O)O[C@@H]1[C@@H](O)[C@H](OC2OC=C(C(=O)O)C3CCC(C)(O)C23)O[C@H](CO)[C@H]1O (stereo not given in full),Potency,[1],inactive
same,Potency,[2],inactive
CCS(=O)(=O)N1CCN(c2ccc(Nc3ncc(C(N)=O)c(NC4CC4)n3)cc2)CC1,Potency,[1],4610 nM (active)
same,Potency,[2],7.31 µM (active)
CC/C=C\CC1C(=O)C=CC1(CCCCCCCC(=O)O)OC(C)=O (stereo not given),Potency,[1],inactive
same,Potency,[2],inactive
C=C1[C@H](OC(C)=O)[C@H]2[C@@H](OC(C)=O)[C@](C)(OC(C)=O)C[C@]2(OC(C)=O)C(=O)[C@H](C)/C=C/C(C)(C)C(=O)[C@H](OC(=O)C(C)CC)[C@H]1OC(C)=O (stereo not given in full),Potency,[1],inactive
same,Potency,[2],inactive
CCCCNc1ncc2c(-c3ccc(CN4CCN(C)CC4)cc3)cn(C3CCC(O)CC3)c2n1 (stereo not given),Potency,[1],517 nM (active)
same,Potency,[2],1.3 µM (active)
CC(=O)O[C@@H]1[C@@H](OC(=O)/C=C/c2ccccc2)[C@@H](OC(C)=O)[C@H](O[C@H]2[C@@H]3C=CO[C@@H](O[C@@H]4O[C@H](CO)[C@@H](O)[C@H](O)[C@H]4O)[C@@H]3[C@@]3(CO)O[C@@H]23)O[C@H]1C,Potency,[1],inactive
same,Potency,[2],inactive
CC(C)=CC/C=C(\C)[C@H]1CC[C@]2(C)[C@@H]1[C@H](O)C[C@@H]1[C@@]3(C)CC[C@H](O)C(C)(C)[C@@H]3[C@@H](O[C@@H]3O[C@H](CO)[C@@H](O)[C@H](O)[C@H]3O)C[C@]12C,Potency,[1],inactive
same,Potency,[2],inactive
